Reference: PubChem BioAssay (Tox21)
Results filed as inconclusive are left out. Active and inactive are the calls of the source. Calls come from the whole dose curve; as a rule, active = well fitted curve in the direction sought with a large enough effect in the repeat runs; inconclusive = weak or mixed curves; inactive = no such curve, though single readings can be large; an effect the other way counts as inactive or inconclusive.

Tests used:
[1] = Caspase-3/7 induction in HepG2 cells by small molecules, qHTS assay (AID 1346978); settings: HepG2 caspase-3/7 activation, Caspase-Glo luminescence, 17 h; series mostly up to 92.4 µM; note: nearly all actives have a fitted effect of over 15% in size; note: potency is the fitted concentration of half-maximal effect
Procedure, shortened: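 Wild-type HepG2 cells (2,000/well) were settled 5 h at 37 C, 5% CO2, then exposed to compounds in DMSO for 17 h. Caspase-3/7 activity was read by luminescence 30 min after adding Caspase-Glo 3/7 reagent at room temperature.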

[2] = Caspase-3/7 induction in CHO-K1 cells by small molecules, qHTS assay (AID 1346980); settings: CHO-K1 caspase-3/7 induction, Caspase-Glo luminescence, 17 h; series mostly up to 92.4 µM; note: nearly all actives have a fitted effect of over 15% in size
Procedure, shortened: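 Wild-type cells were seeded at 1,500 per well and settled 5 hr at 37 C, 5% CO2, then exposed to DMSO-dissolved compounds for 17 hr. Caspase-Glo 3/7 reagent was added, and luminescence was read after 30min at room temperature.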

[3] = target: Cytochrome P450 2C19 (Homo sapiens) (UniProt P33261); assay: Cytochrome P450 Family 2 Subfamily C Member 19 (CYP2C19) small molecule antagonists: luciferase reporter qHTS assay (AID 1671197); settings: P450-Glo CYP2C19 enzyme, luciferin luminescence, 1 h; series mostly up to 115 µM; note: nearly all actives have a fitted effect of over 65% in size; note: potency is the fitted concentration of half-maximal effect
Procedure, shortened: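 Relative luminescence units recorded 20 min after the detection reagent stopped a 1 h, 37C CYP2C19 reaction on proluciferin substrate, which was started by NADPH regeneration following 10 min room-temperature compound preincubation; ketoconazole positive control.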

[4] = target: Cytochrome P450 2C9 (Homo sapiens) (UniProt P11712); assay: Cytochrome P450 Family 2 Subfamily C Member 9 (CYP2C9) small molecule antagonists: luciferase reporter qHTS assay (AID 1671198); settings: P450-Glo CYP2C9 enzyme assay, luciferin luminescence; series mostly up to 115 µM; note: nearly all actives have a fitted effect of over 50% in size; note: potency is the fitted concentration of half-maximal effect
Procedure, shortened: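 CYP2C9 activity was measured with a P450-Glo proluciferin substrate. Enzyme–substrate mix was held with compound for 10 min at room temperature, then NADPH regeneration solution was added for 1 h at 37C. Luciferin product was read as luminescence.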

[5] = target: Cytochrome P450 1A2 (Homo sapiens) (UniProt P05177); assay: Cytochrome P450 Family 1 Subfamily A Member 2 (CYP1A2) small molecule antagonists: luciferase reporter qHTS assay (AID 1671199); settings: P450-Glo CYP1A2 enzyme, luciferin luminescence, 1 h; series mostly up to 115 µM; note: nearly all actives have a fitted effect of over 50% in size; note: potency is the fitted concentration of half-maximal effect
Procedure, shortened: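 Luminescence readout (relative luminescence units) after luciferin detection reagent, 20 min RT. Preceded by 1 h room-temperature CYP1A2 reaction with NADPH regeneration solution following 10 min compound preincubation with enzyme and proluciferin substrate. Furafylline positive control.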

[6] = target: Cytochrome P450 3A4 (Homo sapiens) (UniProt P08684); assay: Cytochrome P450 Family 3 Subfamily A Member 4 (CYP3A4) small molecule antagonists: luciferase reporter qHTS assay (AID 1671201); settings: P450-Glo CYP3A4 enzyme, luciferin luminescence, 1 h; series mostly up to 115 µM; note: nearly all actives have a fitted effect of over 50% in size; note: potency is the fitted concentration of half-maximal effect
Procedure, shortened: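 Relative luminescence units after 20 min with luciferin detection reagent served as read-out. Beforehand, CYP3A4 turned over a proluciferin substrate for 1 h at room temperature with NADPH regeneration, following 10 min compound preincubation.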

[7] = Caspase-3/7 induction in HepG2 cells by small molecules, qHTS cell viability counter screen (AID 1346981); settings: CellTiter-Fluor fluorescence, 17 h; series mostly up to 92.4 µM; note: nearly all actives have a fitted effect of over 30% in size; note: potency is the fitted concentration of half-maximal effect
Procedure, shortened: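 Fluorescence read-out of live-cell protease activity (CellTiter-Fluor) after 1 hr with reagent. This was measured in the same wells as the caspase-3/7 luminescence, on HepG2 cells exposed to DMSO-dissolved compounds for 16 hr at 37 C.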

[8] = target: Nuclear receptor subfamily 1 group I member 2 (Homo sapiens) (UniProt O75469); assay: Human pregnane X receptor (PXR) small molecule agonists, qHTS assay (AID 1346982); settings: PXR-Luc HepG2, CYP3A4 luciferase reporter, 24 h; series mostly up to 92.4 µM; note: nearly all actives have a fitted effect of over 35% in size; note: potency is the fitted concentration of half-maximal effect
Procedure, shortened: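 HepG2 PXR-Luc reporter line, 5% charcoal-stripped FBS; 5 hr pre-incubation, compound (DMSO) 24 hr at 37 C/5% CO2; ONE-Glo 30 min RT; luminescence read-out.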

[9] = target: Cytochrome P450 2D6 (Homo sapiens) (UniProt P10635); assay: Cytochrome P450 Family 2 Subfamily D Member 6 (CYP2D6) small molecule antagonists: luciferase reporter qHTS assay (AID 1671196); settings: P450-Glo CYP2D6 enzyme assay, luciferin luminescence, 1 h; series mostly up to 115 µM; note: nearly all actives have a fitted effect of over 50% in size; note: potency is the fitted concentration of half-maximal effect
Procedure, shortened: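 Luminogenic proluciferin substrate, CYP2D6 enzyme; 10 min RT preincubation with compound, NADPH regeneration system added, 1 h RT. Stop/detection reagent, 20 min RT, luminescence read (RLU). Signal proportional to CYP activity.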

[10] = target: Voltage-gated inwardly rectifying potassium channel KCNH2 (Homo sapiens) (UniProt Q12809); assay: Human Ether-a-go-go-Related Gene (hERG) channel small molecule antagonists: fluorescence cell-based qHTS assay (AID 1671200); settings: hERG-U2OS cells, FluxOR thallium flux fluorescence; series mostly up to 76.8 µM; note: nearly all actives have a fitted effect of over 50% in size; note: potency is the fitted concentration of half-maximal effect
Procedure, shortened: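 Thallium served as the potassium surrogate; its influx into dye-loaded U2OS cells carrying the channel was measured by fluorescence over 2 min.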

[11] = target: Nuclear receptor subfamily 1 group I member 2 (Homo sapiens) (UniProt O75469); assay: CYP3A4 induction through human pregnane X receptor (PXR) by small molecules, qHTS assay (AID 1346984); settings: DPX-2 HepG2 PXR, CYP3A4-luciferin luminescence, 24 h; series mostly up to 46.1 µM; note: nearly all actives have a fitted effect of over 40% in size
Procedure, shortened: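 HepG2-derived DPX-2 line carrying PXR plus a CYP3A4-promoter luciferase reporter; cells plated 5 hr, compound-exposed 24 hr at 37C. CYP3A4 activity probed with 3uM (final) Luciferin-IPA for 3hr, then luciferase read after One-Glo.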

[12] = target: Nuclear receptor subfamily 1 group I member 2 (Homo sapiens) (UniProt O75469); assay: Human pregnane X receptor (PXR) activation by small molecules, qHTS assay (AID 1346985); settings: DPX-2 HepG2 CYP3A4-luciferase, 24 h; series mostly up to 38.3 µM; note: nearly all actives have a fitted effect of over 40% in size; note: potency is the fitted concentration of half-maximal effect
Procedure, shortened: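 DPX-2 cells (HepG2 co-transfected with a PXR response element and a CYP3A4-promoter luciferase construct) were seeded at 2,000 per well, rested 5 hr at 37C, then exposed to DMSO-dissolved compounds for 24 hr. Activation was read as luciferase luminescence.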

[13] = Caspase-3/7 induction in CHO-K1 cells by small molecules, qHTS cell viability counter screen (AID 1346979); settings: CellTiter-Fluor fluorescence, 17 h; series mostly up to 92.4 µM; note: nearly all actives have a fitted effect of over 35% in size; note: potency is the fitted concentration of half-maximal effect
Procedure, shortened: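 Viability readout by fluorescence (CellTiter-Fluor) on wild-type CHO-K1 cells exposed for 16hr at 37C and 5% CO2 to compounds delivered in DMSO; reagent incubated 1hr before reading.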

[14] = target: Nuclear receptor subfamily 1 group I member 2 (Rattus norvegicus) (UniProt Q9R1A7); assay: Rat pregnane X receptor (rPXR) activation by small molecules, qHTS assay (AID 1346983); settings: rPXR luciferase reporter cells, One-Glo luminescence, 24 h; max activation: hits give high values; note: nearly all actives have a fitted effect of over 20% in size
Procedure, shortened: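 Cell-based rPXR luciferase reporter assay, 2,000 cells per well, rested 5hr at 37 C before compound addition in DMSO, then 24 hr at 37 C. One-Glo reagent was added and luminescence read after 30 min at room temperature.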
% is set by controls: 0 for no effect and ±100 for the full control effect.

Chain of Cytochrome P450 1A2 (Homo sapiens) (P05177 whole entry, looked up): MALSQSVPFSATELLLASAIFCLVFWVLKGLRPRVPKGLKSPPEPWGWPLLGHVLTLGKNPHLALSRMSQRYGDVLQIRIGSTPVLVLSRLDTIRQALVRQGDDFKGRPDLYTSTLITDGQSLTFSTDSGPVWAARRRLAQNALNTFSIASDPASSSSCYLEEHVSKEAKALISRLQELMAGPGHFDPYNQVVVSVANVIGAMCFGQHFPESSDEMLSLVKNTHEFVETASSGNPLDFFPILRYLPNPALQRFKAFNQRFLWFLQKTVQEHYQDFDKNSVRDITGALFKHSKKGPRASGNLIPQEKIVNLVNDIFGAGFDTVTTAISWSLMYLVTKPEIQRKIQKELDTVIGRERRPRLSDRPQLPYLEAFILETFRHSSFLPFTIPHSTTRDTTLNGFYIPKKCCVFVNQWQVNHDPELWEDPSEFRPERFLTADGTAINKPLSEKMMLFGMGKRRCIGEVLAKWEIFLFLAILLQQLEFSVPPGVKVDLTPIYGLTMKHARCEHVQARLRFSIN
Chain of Nuclear receptor subfamily 1 group I member 2 (Homo sapiens) (O75469 whole entry, looked up): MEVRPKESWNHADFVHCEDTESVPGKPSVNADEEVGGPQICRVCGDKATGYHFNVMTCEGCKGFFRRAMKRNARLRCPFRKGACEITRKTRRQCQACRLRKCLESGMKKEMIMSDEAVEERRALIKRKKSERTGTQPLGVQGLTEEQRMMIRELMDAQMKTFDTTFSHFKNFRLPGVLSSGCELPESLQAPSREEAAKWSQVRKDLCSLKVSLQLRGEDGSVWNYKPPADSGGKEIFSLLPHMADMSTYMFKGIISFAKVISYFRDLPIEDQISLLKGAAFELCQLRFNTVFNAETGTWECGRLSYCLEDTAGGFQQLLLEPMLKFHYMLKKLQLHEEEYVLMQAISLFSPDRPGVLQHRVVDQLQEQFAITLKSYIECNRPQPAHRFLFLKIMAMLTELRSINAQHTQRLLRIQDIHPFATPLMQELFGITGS
Chain of Cytochrome P450 2D6 (Homo sapiens) (P10635 whole entry, looked up): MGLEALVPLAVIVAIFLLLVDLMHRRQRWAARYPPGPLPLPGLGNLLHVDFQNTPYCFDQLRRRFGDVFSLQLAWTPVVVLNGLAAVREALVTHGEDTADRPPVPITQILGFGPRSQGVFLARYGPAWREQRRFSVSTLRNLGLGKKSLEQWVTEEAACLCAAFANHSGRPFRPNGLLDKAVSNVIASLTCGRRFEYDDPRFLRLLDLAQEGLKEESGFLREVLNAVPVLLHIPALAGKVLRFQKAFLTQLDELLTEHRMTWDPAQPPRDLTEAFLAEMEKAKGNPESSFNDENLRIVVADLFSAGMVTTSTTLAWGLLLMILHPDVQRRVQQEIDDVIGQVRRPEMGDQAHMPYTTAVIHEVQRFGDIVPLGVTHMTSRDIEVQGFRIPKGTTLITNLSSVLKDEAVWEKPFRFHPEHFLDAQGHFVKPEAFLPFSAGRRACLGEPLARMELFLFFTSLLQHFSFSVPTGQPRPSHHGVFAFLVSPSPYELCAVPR
Chain of Cytochrome P450 3A4 (Homo sapiens) (P08684 whole entry, looked up): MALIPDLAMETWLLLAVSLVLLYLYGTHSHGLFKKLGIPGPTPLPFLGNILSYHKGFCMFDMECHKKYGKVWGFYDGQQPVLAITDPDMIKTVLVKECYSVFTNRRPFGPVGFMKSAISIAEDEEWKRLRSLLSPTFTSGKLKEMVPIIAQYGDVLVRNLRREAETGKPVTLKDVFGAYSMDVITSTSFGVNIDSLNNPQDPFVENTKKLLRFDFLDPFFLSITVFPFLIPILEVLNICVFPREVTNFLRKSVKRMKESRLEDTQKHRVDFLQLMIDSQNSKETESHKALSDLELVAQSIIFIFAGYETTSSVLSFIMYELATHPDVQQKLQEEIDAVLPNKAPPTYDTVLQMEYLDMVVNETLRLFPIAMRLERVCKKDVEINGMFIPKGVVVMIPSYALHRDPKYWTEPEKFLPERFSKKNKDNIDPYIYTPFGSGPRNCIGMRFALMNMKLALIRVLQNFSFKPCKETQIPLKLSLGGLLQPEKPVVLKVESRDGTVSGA
Chain of Cytochrome P450 2C19 (Homo sapiens) (P33261 whole entry, looked up): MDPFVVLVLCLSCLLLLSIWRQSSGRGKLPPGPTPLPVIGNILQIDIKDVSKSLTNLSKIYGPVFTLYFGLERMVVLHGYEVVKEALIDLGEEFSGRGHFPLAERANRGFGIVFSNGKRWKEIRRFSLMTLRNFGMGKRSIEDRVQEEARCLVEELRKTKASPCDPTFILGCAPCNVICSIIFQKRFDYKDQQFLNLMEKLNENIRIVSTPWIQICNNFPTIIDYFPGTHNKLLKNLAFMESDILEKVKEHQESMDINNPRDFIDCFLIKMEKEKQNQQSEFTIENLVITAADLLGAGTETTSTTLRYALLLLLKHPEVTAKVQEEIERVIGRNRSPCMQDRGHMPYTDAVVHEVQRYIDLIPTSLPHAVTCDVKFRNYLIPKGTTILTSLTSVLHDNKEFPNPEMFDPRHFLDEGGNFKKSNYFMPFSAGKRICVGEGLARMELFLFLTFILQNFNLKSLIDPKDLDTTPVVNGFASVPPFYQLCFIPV
Chain of Nuclear receptor subfamily 1 group I member 2 (Rattus norvegicus) (Q9R1A7 whole entry, looked up): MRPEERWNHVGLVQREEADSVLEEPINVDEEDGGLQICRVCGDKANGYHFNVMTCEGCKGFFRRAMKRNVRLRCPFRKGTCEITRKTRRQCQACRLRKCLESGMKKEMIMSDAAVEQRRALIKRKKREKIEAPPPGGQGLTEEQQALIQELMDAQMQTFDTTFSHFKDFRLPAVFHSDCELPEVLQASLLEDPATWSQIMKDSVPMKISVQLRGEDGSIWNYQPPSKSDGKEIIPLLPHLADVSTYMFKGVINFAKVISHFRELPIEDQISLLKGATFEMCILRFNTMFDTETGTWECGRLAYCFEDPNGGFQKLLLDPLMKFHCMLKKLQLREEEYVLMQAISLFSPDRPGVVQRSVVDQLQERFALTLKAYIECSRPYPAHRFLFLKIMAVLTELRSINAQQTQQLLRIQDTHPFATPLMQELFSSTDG
Chain of Cytochrome P450 2C9 (Homo sapiens) (P11712 whole entry, looked up): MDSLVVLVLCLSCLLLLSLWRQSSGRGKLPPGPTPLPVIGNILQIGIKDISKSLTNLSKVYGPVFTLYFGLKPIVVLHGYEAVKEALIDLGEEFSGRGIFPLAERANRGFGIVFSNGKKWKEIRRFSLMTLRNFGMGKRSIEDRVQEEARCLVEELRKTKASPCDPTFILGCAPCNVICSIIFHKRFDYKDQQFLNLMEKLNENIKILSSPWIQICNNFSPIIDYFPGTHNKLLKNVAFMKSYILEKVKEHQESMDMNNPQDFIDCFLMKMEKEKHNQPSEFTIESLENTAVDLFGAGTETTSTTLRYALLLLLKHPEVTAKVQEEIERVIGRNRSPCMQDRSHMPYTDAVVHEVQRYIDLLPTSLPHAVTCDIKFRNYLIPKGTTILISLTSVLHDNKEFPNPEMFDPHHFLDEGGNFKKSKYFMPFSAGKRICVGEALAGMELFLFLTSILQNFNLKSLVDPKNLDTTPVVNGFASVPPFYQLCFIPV
Chain of Voltage-gated inwardly rectifying potassium channel KCNH2 (Homo sapiens) (Q12809 whole entry, looked up): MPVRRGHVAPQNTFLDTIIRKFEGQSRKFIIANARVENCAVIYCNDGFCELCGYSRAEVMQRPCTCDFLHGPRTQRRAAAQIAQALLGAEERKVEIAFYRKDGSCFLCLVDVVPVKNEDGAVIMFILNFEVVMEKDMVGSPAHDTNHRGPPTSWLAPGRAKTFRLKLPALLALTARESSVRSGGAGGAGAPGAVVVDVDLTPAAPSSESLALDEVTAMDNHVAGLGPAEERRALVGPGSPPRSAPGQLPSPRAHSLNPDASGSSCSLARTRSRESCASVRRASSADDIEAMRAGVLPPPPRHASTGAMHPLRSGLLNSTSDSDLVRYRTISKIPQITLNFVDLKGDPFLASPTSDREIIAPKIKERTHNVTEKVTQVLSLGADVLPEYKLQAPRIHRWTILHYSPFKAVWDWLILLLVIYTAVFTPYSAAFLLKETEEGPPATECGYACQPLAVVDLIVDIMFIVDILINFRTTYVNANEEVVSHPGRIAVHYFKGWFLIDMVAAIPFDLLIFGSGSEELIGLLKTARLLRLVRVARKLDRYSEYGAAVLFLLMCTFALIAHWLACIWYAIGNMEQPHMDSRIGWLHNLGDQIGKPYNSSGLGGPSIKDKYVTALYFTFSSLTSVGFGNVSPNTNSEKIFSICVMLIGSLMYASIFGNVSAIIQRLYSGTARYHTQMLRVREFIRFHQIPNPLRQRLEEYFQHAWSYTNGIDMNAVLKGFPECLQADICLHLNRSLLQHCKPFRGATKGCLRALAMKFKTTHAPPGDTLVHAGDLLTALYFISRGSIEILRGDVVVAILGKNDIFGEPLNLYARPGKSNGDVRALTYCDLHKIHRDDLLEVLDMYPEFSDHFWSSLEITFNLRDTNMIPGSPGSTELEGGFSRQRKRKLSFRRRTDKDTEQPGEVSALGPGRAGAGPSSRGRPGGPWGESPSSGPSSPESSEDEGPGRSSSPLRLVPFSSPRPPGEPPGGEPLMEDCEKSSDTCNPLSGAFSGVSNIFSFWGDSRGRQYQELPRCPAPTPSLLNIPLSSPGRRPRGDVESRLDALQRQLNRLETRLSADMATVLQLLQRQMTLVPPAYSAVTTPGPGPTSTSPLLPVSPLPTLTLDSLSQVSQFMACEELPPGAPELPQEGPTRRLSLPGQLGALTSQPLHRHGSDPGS

CCCCCCCC(=O)Oc1c(Br)cc(C#N)cc1Br
inactive: Potency [1] | outcome [2] | Potency [6]
active: Potency [3] 35.5 µM | Potency [4] 39.8 µM | Potency [5] 12.6 µM

Nc1nc2ccc(OC(F)(F)F)cc2s1
inactive: Potency [1] | outcome [2] | Potency [7]
active: Potency [8] 13.3 µM

COc1ccc(-n2nc(C(F)F)cc2-c2ccc(S(C)=O)cc2)cc1 (stereo unspecified)
active: Potency [8] 30.6 µM | Potency [9] 35.6 µM | Potency [3] 2 µM | Potency [4] 31.7 µM | Potency [5] 31.7 µM | Potency [6] 31.7 µM
inactive: Potency [1] | outcome [2] | Potency [7] | Potency [10]

COc1ccc(/C=C/C(=O)c2ccc(OC)cc2OC)cc1
inactive: outcome [2] | Potency [7] | Potency [11] | Potency [10]
active: Potency [1] 10.6 µM | Potency [8] 29.8 µM | Potency [12] 22.4 µM | Potency [3] 3.89 µM | Potency [4] 6.92 µM | Potency [5] 4.56 µM

O=C(O)c1cccc(Oc2ccccc2)c1
inactive: Potency [1] | outcome [2] | Potency [7] | Potency [8] | Potency [9] | Potency [3] | Potency [5] | Potency [10] | Potency [6]

CC(=O)OCCC(C)CC(C)(C)C (stereo unspecified)
inactive: Potency [1] | outcome [2] | Potency [7] | Potency [8] | Potency [3] | Potency [4] | Potency [5] | Potency [10] | Potency [6]
active: Potency [9] 71 µM

CNS(=O)(=O)c1cc(C(=O)N2CCC(CCN3C4CCC3CC(n3c(C)nc5ccccc53)C4)(c3cccc(F)c3)CC2)c(Cl)cc1F (stereo unspecified)
active: Potency [13] 17.2 µM | Potency [7] 13.7 µM | Potency [9] 25.2 µM | Potency [3] 63.3 µM | Potency [4] 17.8 µM
inactive: outcome [2] | Potency [5]

CC(CN(CCN(CC(C)OCCO)CC(C)OCCO)CC(C)OCCO)OCCO (stereo unspecified)
inactive: Potency [1] | Potency [13] | outcome [2] | Potency [5] | Potency [10]
active: Potency [3] 86.1 µM

CC1CCCO1 (stereo unspecified)
inactive: Potency [1] | Potency [13] | outcome [2] | Potency [9] | Potency [3] | Potency [10]

COc1cc(OC)c2ccc(=O)oc2c1
active: Potency [5] 7.96 µM | Potency [6] 39.9 µM
inactive: Potency [1] | outcome [2] | Potency [7] | Potency [8] | Potency [10]

O=C(c1ccccc1)c1ccc(O)cc1
inactive: Potency [1] | outcome [2] | Potency [10] | Potency [6]
active: Potency [8] 61.8 µM | Potency [9] 40.4 µM | Potency [3] 40.4 µM | Potency [5] 32.1 µM

CCCCCC
inactive: Potency [1] | Potency [13] | outcome [2] | Potency [10]

COc1ccc(N)c([N+](=O)[O-])c1
active: Potency [5] 8.94 µM
inactive: Potency [1] | outcome [2]

CCCCCCCCCCCC(=O)OCC(O)CO (stereo unspecified)
inactive: Potency [1] | outcome [2] | Potency [8] | max activation [14] -6.09% | Potency [11] | Potency [12] | Potency [10]
active: Potency [3] 79.6 µM | Potency [4] 39.9 µM

Cc1ccc(Cl)cc1N
inactive: Potency [1] | outcome [2] | Potency [7] | Potency [10]
active: Potency [8] 55.5 µM | Potency [3] 36.2 µM | Potency [5] 10.2 µM

CN(C)CC/C=C1\c2ccccc2Sc2ccc(Cl)cc21
active: Potency [9] 2.75 µM | Potency [5] 7.23 µM
inactive: outcome [2] | max activation [14] 3.57% | Potency [4]

Cc1cc([N+](=O)[O-])ccc1N
inactive: outcome [2] | Potency [10] | Potency [6]
active: Potency [13] 53.8 µM | Potency [7] 33.9 µM | Potency [9] 31.3 µM | Potency [3] 35.1 µM | Potency [4] 39.4 µM | Potency [5] 3.51 µM

CCCCCc1ccco1
active: Potency [3] 32.8 µM | Potency [4] 26 µM | Potency [5] 36.8 µM
inactive: Potency [1] | outcome [2] | Potency [7]

Cc1ccc2c(c1[N+](=O)[O-])C(=O)c1ccccc1C2=O
active: Potency [1] 5.99 µM | Potency [7] 3 µM | Potency [8] 1.9 µM | Potency [5] 4.93 µM | Potency [6] 15.6 µM
inactive: outcome [2] | Potency [9] | Potency [3] | Potency [4]

Nc1cccc2c(N)cccc12
active: Potency [7] 61.1 µM | Potency [8] 17.2 µM | Potency [9] 2.38 µM | Potency [3] 7.96 µM | Potency [4] 9.2 µM | Potency [5] 3.72 µM
inactive: outcome [2] | Potency [10]

O=C1OC(=O)c2c(Br)c(Br)c(Br)c(Br)c21
inactive: Potency [13] | outcome [2] | Potency [7] | Potency [8] | Potency [9] | Potency [3] | Potency [5] | Potency [10] | Potency [6]

O=P(O)(O)Oc1ccccc1
inactive: Potency [1] | outcome [2] | Potency [7] | Potency [8] | Potency [3] | Potency [4] | Potency [5] | Potency [10] | Potency [6]

CC(CCc1ccc(O)cc1)NCCc1ccc(O)c(O)c1 (stereo unspecified)
inactive: Potency [1] | outcome [2] | Potency [8] | Potency [3] | Potency [4] | Potency [5] | Potency [6]
active: Potency [9] 15.5 µM

O[C@@H](CNC[C@H](O)[C@H]1CCc2cc(F)ccc2O1)[C@@H]1CCc2cc(F)ccc2O1
inactive: Potency [8] | Potency [3] | Potency [4] | Potency [5] | Potency [6]
active: Potency [1] 33.5 µM | Potency [13] 33.5 µM | Potency [9] 0.275 µM | Potency [10] 2.68 µM

CC/C=C\C/C=C\C/C=C\CCCCCCCC(=O)OCC
active: Potency [3] 64.8 µM | Potency [4] 40.9 µM | Potency [6] 72.7 µM
inactive: Potency [1] | Potency [7] | Potency [10]

O=C(O)CN1C(=O)c2cccc3cccc(c23)C1=O
inactive: Potency [1] | outcome [2] | Potency [7] | max activation [14] -2.76% | Potency [10]

C=C(C)C(=O)OCCC(F)(F)C(F)(F)C(F)(F)C(F)(F)C(F)(F)C(F)(F)F
inactive: Potency [1] | outcome [2] | Potency [7] | Potency [8] | Potency [9] | Potency [3] | Potency [4] | Potency [5] | Potency [10] | Potency [6]

COC(=O)Nc1nc2ccc(C(=O)C3CC3)cc2[nH]1
inactive: Potency [1] | outcome [2] | Potency [9] | Potency [3] | Potency [10]
active: Potency [8] 8.41 µM | Potency [5] 10.2 µM
